14 compounds from PubChem BioAssay (NCI) can be followed below.

Compounds without any hit were thinned out: in the full panel of roughly 83,000, 20% have a hit.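 The test compound was applied at a single concentration to cells in 96-well plates for 48 hours, and percent growth was recorded.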 Values without a mark were called inactive. The source made the active and inactive calls. Rule for the calls: active = growth percent below 10; inactive = the rest.

Some test systems named below: DU-145 prostate; MALME-3M melanoma; MDA-MB-231 breast; RXF 393 renal; SF-268 CNS; SF-295 CNS; SF-539 CNS; UACC-257 melanoma; M14 melanoma.
Test in all cases: NCI-60 one-dose screen, 48 h (100 = growth as untreated, 0 = no growth, -100 = all killed)
Details in all cases: 10 µM unless noted

Regarding `COc1ccc(/C=C/c2nc(Nc3cccc(NC(C)=O)c3)c3ccccc3n2)cc1`, the growth is 88.7% in the experiment with DU-145 prostate; 102% in the experiment on MALME-3M melanoma; 85.3% in the experiment with MDA-MB-231 breast; 104% with RXF 393 renal; 92.1% with SF-268 CNS; 83.1% in the experiment with SF-295 CNS. Besides, the growth in the experiment with SF-539 CNS is 98.5%; in the experiment with UACC-257 melanoma it was 95.6%; in the experiment with M14 melanoma, 72.9%.
In the case of `Cc1nc2sccn2c1-c1cn2ccsc2n1`, the growth in the experiment on DU-145 prostate was 76.3%; in the experiment with MALME-3M melanoma it was 77.7%; in the experiment with MDA-MB-231 breast, 81.3%; with RXF 393 renal, 77.5%; with SF-268 CNS, 102%; with SF-295 CNS, 89.9%. Moreover, the growth with SF-539 CNS was 90.5%; in the experiment with UACC-257 melanoma, 91%; in the experiment on M14 melanoma, 93.7%.
Regarding `CCCCCCCC(=O)OCC/C=C/C1OC1C1OC(=O)/C=C\C=C\C(=O)N(C(C)=O)C(=O)/C=C(/C)CCC2OC2C1OC(=O)NC(C)=O` (stereo unspecified), the growth is 84.3% with DU-145 prostate; 123% in the experiment with MALME-3M melanoma; 73.9% in the experiment with MDA-MB-231 breast; 78.7% with RXF 393 renal; 93.4% in the experiment with SF-268 CNS; 90.9% in the experiment with SF-295 CNS. The values for the growth with SF-539 CNS, in the experiment with UACC-257 melanoma and in the experiment with M14 melanoma were 25.9%, 84.2% and 81.7%, respectively.
Consider `COc1cc2cc(Oc3cccc(NC(=O)Nc4cc(C(F)(F)F)cc(C(F)(F)F)c4)c3)c(C)nc2cc1OC`, for which the growth in the experiment with DU-145 prostate was 19.5%; in the experiment with MALME-3M melanoma it was -3.13% (active); in the experiment on MDA-MB-231 breast it was -36.1% (active); in the experiment on RXF 393 renal, -24.5% (active); in the experiment on SF-268 CNS it was 15.3%; with SF-295 CNS it was -59.2% (active). Further, the growth in the experiment with SF-539 CNS is -40.9% (active); with UACC-257 melanoma it was -4.68% (active); with M14 melanoma, 9.04% (active).
In the case of `C=C1C(=O)O[C@H]2[C@H]1CC/C(CNS(=O)(=O)c1cccc3ccccc13)=C\CC[C@@]1(C)O[C@@H]21`, the growth is 25.5% in the experiment with DU-145 prostate; -18.4% (active) with MALME-3M melanoma; 43.6% with MDA-MB-231 breast; -14.9% (active) in the experiment on RXF 393 renal; 58% in the experiment on SF-268 CNS; 82.2% with SF-295 CNS. Moreover, the growth was 49.2% with SF-539 CNS, 70.4% with UACC-257 melanoma and 31.7% in the experiment on M14 melanoma.
For the compound `O=C1/C=C/[C@@H](O)[C@@H]2C[C@@H](O)C[C@H]2/C=C/CCC[C@H](CCc2ccc3ncccc3c2)O1`, the growth is 13.5% in the experiment with DU-145 prostate; -17.8% (active) in the experiment on MALME-3M melanoma; -43% (active) with MDA-MB-231 breast; -32.6% (active) in the experiment on RXF 393 renal; 15.2% with SF-268 CNS; 1.79% (active) in the experiment on SF-295 CNS. Also, the figures for the growth with SF-539 CNS, with UACC-257 melanoma and in the experiment on M14 melanoma were 19.2%, 19.3% and 6.52% (active), respectively.
Consider `Cc1ccc(C(=O)/C(=C\c2ccc([N+](=O)[O-])cc2)S(=O)Cc2ccc(F)cc2)cc1` (stereo unspecified), for which the growth in the experiment with DU-145 prostate was 18.6%; in the experiment with MALME-3M melanoma, -3.22% (active); with MDA-MB-231 breast, 11%; with RXF 393 renal, -80% (active); in the experiment with SF-268 CNS, 19.5%; with SF-295 CNS it was 62.5%. In addition, the growth in the experiment on SF-539 CNS was 15.4%; in the experiment on UACC-257 melanoma, 91.6%; with M14 melanoma, 28.2%.
In the case of `C/C=C(\C)C(=O)NC1=CC[C@@]2(C)C(=CCC3C2CC[C@@]2(C)C3CC[C@@H]2C(C)N(C)C)C1=O` (stereo partly specified), the growth was 64.6% in the experiment with DU-145 prostate; -42.9% (active) in the experiment with MALME-3M melanoma; 34.8% in the experiment on MDA-MB-231 breast; 10.7% in the experiment with RXF 393 renal; 10.4% with SF-268 CNS; 31.7% in the experiment with SF-295 CNS. For the same compound, the growth with SF-539 CNS was -49% (active); in the experiment on UACC-257 melanoma, 2.46% (active); in the experiment on M14 melanoma it was -32.1% (active).
Regarding `O=C1Nc2ccccc2/C1=C\c1c(-c2ccccc2)nc2ccccn12`, the growth is 63.5% in the experiment on DU-145 prostate; 43.6% in the experiment with MALME-3M melanoma; 59.2% in the experiment with MDA-MB-231 breast; 26.8% in the experiment on RXF 393 renal; 51.2% in the experiment with SF-268 CNS; 24% with SF-295 CNS. In addition, the growth with SF-539 CNS was 49.6%; in the experiment with UACC-257 melanoma it was 87.6%; in the experiment with M14 melanoma, 3.79% (active).
Regarding `O=C(NNc1nc2c(F)cccc2n2cccc12)c1cnccn1`, the growth was 26.2% with DU-145 prostate; 18.3% in the experiment with MALME-3M melanoma; 31.7% with MDA-MB-231 breast; 37.5% in the experiment on RXF 393 renal; 30.6% in the experiment on SF-268 CNS; 8.17% (active) in the experiment with SF-295 CNS. For the same compound, the growth in the experiment on SF-539 CNS was -0.386% (active); with UACC-257 melanoma, 16.2%; with M14 melanoma it was 3.21% (active).
`CC(C)(C)[Si](C)(C)OC1[C@@H](O[Si](C)(C)C(C)(C)C)[C@@H](CNC(=O)NC(=O)CCl)O[C@H]1n1cnc2c(NC(=O)Nc3ccccc3)ncnc21` (stereo partly specified): the growth in the experiment on DU-145 prostate is -2.39% (active); with MALME-3M melanoma, -70.2% (active); with MDA-MB-231 breast, -72.7% (active); in the experiment with RXF 393 renal, -93.1% (active); with SF-268 CNS it was -77.4% (active); in the experiment with SF-295 CNS, -71.2% (active). The growth is -86.2% (active) in the experiment on SF-539 CNS, 14.1% in the experiment on UACC-257 melanoma and -56% (active) in the experiment on M14 melanoma.
In the case of `O=c1c2c(c(=O)n1O)c1c3ccc[nH]c3nc1c1nc3[nH]cccc3c12`, the growth was 95.4% in the experiment on DU-145 prostate; 84.3% in the experiment with MALME-3M melanoma; 77.4% in the experiment on MDA-MB-231 breast; 87% in the experiment with RXF 393 renal; 71.7% in the experiment with SF-268 CNS; 96% in the experiment with SF-295 CNS. The growth was 83.9% in the experiment on SF-539 CNS, 85.4% with UACC-257 melanoma and 94% in the experiment on M14 melanoma.
Turning to `N#C/C(=C\c1cccc(C#N)c1)c1ccccc1`, the growth was 101% with DU-145 prostate; 98.9% in the experiment with MALME-3M melanoma; 102% in the experiment on MDA-MB-231 breast; 108% with RXF 393 renal; 99% in the experiment with SF-268 CNS; 99.5% with SF-295 CNS. Moreover, the values for the growth in the experiment on SF-539 CNS, in the experiment on UACC-257 melanoma and in the experiment on M14 melanoma were 99.4%, 99.2% and 104%, respectively.
With `CCCN1[C@@H]2CC[C@H]1/C(=C\c1ccc(OC)c(OC)c1)C(=O)/C2=C/c1ccc(OC)c(OC)c1`, the growth is 59.7% in the experiment with DU-145 prostate; 83.9% in the experiment with MALME-3M melanoma; 56.3% in the experiment on MDA-MB-231 breast; 58.3% in the experiment on RXF 393 renal; 59.2% in the experiment on SF-268 CNS; 30.9% with SF-295 CNS. Also, the growth with SF-539 CNS is 59.4%; with UACC-257 melanoma, 42.1%; with M14 melanoma it was 43.1%.
